Assay results taken from PubChem BioAssay (Tox21).
Inconclusive results are not listed. A call without a number means that no potency is given here. Some structures have more than one record in an assay (separate samples or runs), and their calls can disagree. Active and inactive are the calls of the source. The call rests on the fitted dose curve.

Target: Beta-2 adrenergic receptor (Homo sapiens) (UniProt P07550)
Test: Adrenergic beta2 receptor (ADRB2) small molecule agonists, cell-based qHTS assay (AID 1963593);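 on activation: CHO cells stably overexpressing human ADRB2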
Procedure, shortened: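 CHO cells stably over-expressing ADRB2 were plated overnight at 37C, then dosed with compounds plus a stimulation mix containing 100uM IBMX and 25uM Ro-20-1724 for 0.5hr at room temperature. cAMP was measured by HTRF competition, 1hr.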
Potency means the concentration at half of the fitted maximal effect.

Sequence of Beta-2 adrenergic receptor (Homo sapiens) (P07550 whole entry, looked up): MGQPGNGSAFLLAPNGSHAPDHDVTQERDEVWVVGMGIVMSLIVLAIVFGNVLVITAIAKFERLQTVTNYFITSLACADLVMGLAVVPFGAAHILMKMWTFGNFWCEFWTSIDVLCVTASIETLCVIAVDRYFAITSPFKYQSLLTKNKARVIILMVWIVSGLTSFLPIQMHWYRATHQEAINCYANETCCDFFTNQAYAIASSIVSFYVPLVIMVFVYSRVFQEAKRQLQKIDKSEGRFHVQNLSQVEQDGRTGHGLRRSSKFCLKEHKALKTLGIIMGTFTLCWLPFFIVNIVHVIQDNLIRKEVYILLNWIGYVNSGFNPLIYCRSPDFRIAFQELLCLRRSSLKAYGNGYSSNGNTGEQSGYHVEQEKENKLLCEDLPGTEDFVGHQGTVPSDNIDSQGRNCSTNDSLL

| SMILES | Potency | activation |
| --- | --- | --- |
| CC(=O)[O][Al][O]C(C)=O | inactive | – |
| CN1C(=O)CC(C)(c2ccccc2)C1=O (centres undefined) | inactive | – |
| C=C(C)[C@@H]1CCC2=CC(=O)C[C@@H](C)[C@]2(C)C1 | inactive | – |
| O=C(c1ccc(Cl)cc1)c1ccc(Cl)cc1 | inactive | – |
| CCCCOC(=O)C(=O)OCCCC | inactive | – |
| CNCCO | inactive | – |
| CCC(=O)OC(C)(C)C1CC=C(C)CC1 (centres undefined) | inactive | – |
| NC(=O)Nc1ccc(Cl)cc1 | inactive | – |
| CC(C)(C)c1ccc(C=O)cc1 | inactive | – |
| NCCC(O)(P(=O)(O)O)P(=O)(O)O | inactive | – |
| CC(C)CCCCCOC(=O)CS | inactive | – |
| COC(=O)c1ccc2cc(C(=O)OC)ccc2c1 | – | 21.2% [at 19 µM] (inactive) |
| CCCCCCOC(=O)c1ccccc1O | inactive | – |
| CCCCCCCCC1CCC(=O)O1 (centres undefined) | inactive | – |
| C[N+](C)(C)CC[N+]1(C)Cc2c(Cl)c(Cl)c(Cl)c(Cl)c2C1 | inactive | – |
| CCOc1ccccc1OCC | inactive | – |
| COc1ccc2cc(C=O)ccc2c1 | inactive | – |
| O=C(O)/C=C/c1ccc(Cn2ccnc2)cc1 | inactive | – |
| O=C(O)c1ccc([N+](=O)[O-])cc1 | inactive | – |
| O=c1[nH]c2ccccc2c(=O)n1CCCl | inactive | – |
| O=S(=O)(O)CCS | inactive | – |
| O=C1NC(c2ccccc2)(c2ccccc2)C(=O)N1COP(=O)(O)O | inactive | – |
| Cc1c(C)c2c(c(C)c1O)CCC(C)(COc1ccc(CC3SC(=O)NC3=O)cc1)O2 (centres undefined) | inactive | – |

| SMILES | Potency | activation |
| --- | --- | --- |
| CC[C@H](c1ccc(O)cc1)[C@@H](CC)c1ccc(O)cc1 | inactive | – |
| Cc1ccc(S(=O)(=O)NC(=O)NC2CCCCCCC2)cc1 | inactive | – |
| CCC(C)(C)CC | inactive | – |
| O=S(=O)(O)c1ccc2c(N=Nc3ccc(S(=O)(=O)O)c4ccccc34)c(O)c(S(=O)(=O)O)cc2c1 | – | -0.404% [at 8.39 µM] (inactive) |
| O=Cc1ccc(F)cc1 | inactive | – |
| CCCCCC(=O)O[C@]1(C(C)=O)CC[C@H]2[C@@H]3CCC4=CC(=O)CC[C@]4(C)[C@H]3CC[C@@]21C | inactive | – |
| N#CC1(O)CCCCC1 | inactive | – |
| CC(C)[C@H]1CC[C@@H](C)CC1=O | inactive | – |
| O=c1cccc[nH]1 | inactive | – |
| CCCCCCCCSCC | inactive | – |
| CC/C=C\CCO | inactive | – |
| C1COC1 | inactive | – |
| CCC(=O)c1ccc(O)cc1 | inactive | – |
| Cc1ccc(O)c([N+](=O)[O-])c1 | inactive | – |
| CC(O)Cn1cnc2c1c(=O)n(C)c(=O)n2C (centres undefined) | inactive | – |
| CC(=O)OC/C=C/c1ccccc1 | inactive | – |
| C=C(C)[C@@H]1CC[C@@H](C)C[C@@H]1O | inactive | – |
| CC(C)=C1CC[C@@H](C)CC1=O | inactive | – |
| CC/C=C\CCOC(=O)CC | inactive | – |
| C=CCc1cc(OC)c(O)c(C(=O)NCCO)c1 | inactive | – |
| Cc1cccc(S(=O)(=O)O)c1C | inactive | – |
| CCCCCCCCCCCC[N+](C)(C)CCCS(=O)(=O)[O-] | inactive | – |
| ON=C1CCCCC1 | inactive | – |

| SMILES | Potency | activation |
| --- | --- | --- |
| C(/C=C/C=C/Nc1ccccc1)=Nc1ccccc1 | inactive | – |
| CC(=O)OCCOCCOCCOC(C)=O | 53.8 µM (active) and inactive | – |
| c1ccc(CCc2ccccc2)cc1 | inactive | – |
| CCc1cnc(C(=O)O)c(C(=O)O)c1 | inactive | – |
| CCCCCCCCCC(C)=O | inactive | – |
| C=COCCOCCOCCOC=C | inactive | – |
| CCC(OCCCOC)OC(C)=O (centres undefined) | inactive | – |
| Cc1ccc(S(=O)(=O)O)c(C)c1 | inactive | – |
| NCC1(Cc2noc(=O)[nH]2)CCCCC1 | inactive | – |
| NC(=O)c1ccccc1N | inactive | – |
| CC(C)(C)C(=O)C(Oc1ccc(Cl)cc1)n1ccnc1 (centres undefined) | inactive | – |
| CC(C)(C)c1n[nH]c(=O)n(N)c1=O | inactive | – |
| OCC(CO)N[C@H]1C[C@](O)(CO)[C@@H](O)[C@H](O)[C@H]1O | inactive | – |
| Cc1ccc(CO)cc1 | inactive | – |
| O=Cc1ccc(Cl)c(Cl)c1 | inactive | – |
| CC(C)(C)CC(C)(C)c1ccc(Nc2ccc(C(C)(C)CC(C)(C)C)cc2)cc1 | – | 6.6% [at 8.39 µM] (inactive) |
| O=C(O)CSCC(=O)NC1CCSC1=O (centres undefined) | inactive | – |
| N=C(N)c1ccc2cc(OC(=O)c3ccc(N=C(N)N)cc3)ccc2c1 | inactive | – |
| Nc1c(NC/C=C\COc2cc(CN3CCCCC3)ccn2)c(=O)c1=O | – | -3.93% [at 19 µM] (inactive) |
| CC[C@H]1CN2CCc3cc(OC)c(OC)cc3[C@@H]2C[C@@H]1C[C@H]1NCCc2cc(OC)c(OC)cc21 | inactive | – |
| O=c1[nH]c(=O)n([C@H]2CCCO2)cc1F | inactive | – |
| CCCCCCCCCCCCCC | inactive | – |
| CCN(CC)C(=O)C1CN2CCc3cc(OC)c(OC)cc3C2CC1OC(C)=O (centres undefined) | inactive | – |
